Inconclusive results are not listed. Activity calls are given as the source filed them. Calls come from the whole dose curve; as a rule, active = well fitted cell-killing curve with a large enough effect in the repeat runs; inconclusive = weak or mixed curves, or effect the other way; inactive = no such curve, though single readings can be large or run the other way.
experiment: qHTS assay to identify small molecule agonists of the vitamin D receptor (VDR) signaling pathway - cell viability counter screen (AID 743224); details: VDR-bla HEK293T viability, CellTiter-Glo luminescence, 16 h; series mostly up to 62.6 µM; activity change, negative = cytotoxicity: at the top concentration; note: nearly all actives have a fitted effect of over 50% in size
Description: U.S. Tox21 Program National Center for Advancing Translational Sciences [NCATS] NIH Chemical Genomics Center [NCGC] U.S. Environmental Protection Agency [EPA] National Institutes of Environmental Health Sciences [NIEHS] National Toxicology Program [NTP] U.S. Food and Drug Administration [FDA] Tox21 Assay Overview: The vitamin D receptor (VDR), a member of nuclear hormone receptor superfamily, plays a critical role in calcium homeostasis and bone metabolism. It is also involved in cell differentiation and growth, and thrombogenicity. […] The cytotoxicity of the Tox21 compound library against the VDR-bla cell line was tested in parallel by measuring the cell viability using CellTiter-Glo assay (Promega, Madison, WI) in the same wells.
Tox21 Assay Protocol Summary: VDR-bla cells were dispensed at 2,000 cells/6 uL/well into black wall/clear-bottom 1536-well plates using a Multidrop Combi (Thermo Fisher Scientific, Waltham, MA) dispenser. After the assay plates were incubated at a 37C and 5% CO2 for 4 h, 23 nL of compounds dissolved in DMSO, positive controls or DMSO only was transferred to the assay plate by a Pintool station (Kalypsys, San Diego, CA). The plates were incubated at 37C and 5% CO2 for 16 h. After 1 uL of LiveBLAzerTM B/G FRET substrate was added using a Bioraptr Flying Reagent Dispenser (FRD) workstation (Beckman Coulter, Indianapolis, IN, USA), the plates were incubated at room temperature for 2 h, and fluorescence intensity was measured by an Envision plate reader (PerkinElmer, Shelton, CT). For cell viability readout that measures cytotoxicity, 3 ul/well of CellTiter-Glo reagent was added into the assay plates using a FRD. After 30 min incubation at room temperature, the luminescence intensity in the plates was measured using a ViewLux (PerkinElmer) plate reader.
% is set by controls: 0 for no effect and ±100 for the full control effect.

Row | Structure (SMILES) | activity change, negative = cytotoxicity
1 | COCCOCCOCCOCCO | -12.9% (inactive)
2 | CCCC(=O)C(C)=O | 12.2% (inactive)
3 | O=C(OCC1(COC(=O)c2cccnc2)CCCC(COC(=O)c2cccnc2)(COC(=O)c2cccnc2)C1O)c1cccnc1 | -0.136% (inactive)
4 | CC(=O)N[C@@H](CCC(=O)O)C(=O)O | 3.34% (inactive)
5 | O=C(OCC(COC(=O)c1cccnc1)(COC(=O)c1cccnc1)COC(=O)c1cccnc1)c1cccnc1 | 9.84% (inactive)
6 | COc1ccc(S(=O)(=O)N2c3ccc(Cl)cc3[C@@](O)(c3ccccc3Cl)[C@H]2C(=O)N2CCC[C@@H]2C(N)=O)cc1OC | 20.7% (inactive)
7 | CC(CO)c1ccccc1 (stereo not given) | 2.4% (inactive)
8 | CC(C)CCCCOC(=O)c1ccccc1C(=O)OCCCCC(C)C | -20.3% (inactive)
9 | CCCCCOC(=O)CCC | -4.12% (inactive)
10 | CC(C)=CCOC(=O)c1ccccc1 | -0.34% (inactive)
11 | Cc1cccc(OCC(O)CNC(C)(C)C)c1C (stereo not given) | 3.3% (inactive)
12 | BrCCCCCBr | -10.1% [at 81.1 µM] (inactive)
13 | CCCC/C=C/C=C\C=O | -2.5% (inactive)
14 | Cc1ccc2c(c1)OCC(=O)CO2 | -20.7% (inactive)
15 | CCOCCOCCOCC | 3.12% (inactive)
16 | CCCCCCN | -16% (inactive)
17 | CCCCCCCCCCl | -6.81% [at 81.1 µM] (inactive)
18 | c1ccc2nccnc2c1 | -0.422% [at 81.1 µM] (inactive)
19 | CC(C)NCC(O)COc1ccc(COCCOC(C)C)cc1 (stereo not given) | 10.8% (inactive)
20 | O=C1CC(c2ccc(Cl)cc2)CC(=O)N1 | 19.3% (inactive)

Row | Structure (SMILES) | activity change, negative = cytotoxicity
21 | CC(=O)CCCCn1c(=O)c2c(ncn2C)n(C)c1=O | 8.47% (inactive)
22 | CCOCCOC(=O)/C=C/c1ccc(OC)cc1 | 7.67% (inactive)
23 | Brc1ccc(-c2ccccc2)cc1 | 3.22% (inactive)
24 | CC(C)OC(=O)CCCCC(=O)OC(C)C | -2.39% (inactive)
25 | CO[C@@H]1[C@@H](OC(N)=O)[C@@H](O)[C@H](Oc2ccc3c(O)c(NC(=O)c4ccc(O)c(CC=C(C)C)c4)c(=O)oc3c2C)OC1(C)C | -3.66% (inactive)
26 | O=C(NCCN1CCOCC1)c1ccc(Cl)cc1 | -3.47% (inactive)
27 | CCCCCCOc1ccccc1C(N)=O | -0.928% (inactive)
28 | O=C(O)c1cc(Cl)cc([N+](=O)[O-])c1Cl | 3.97% (inactive)
29 | COc1cc2c(cc1OC)[C@@H]1CC(=O)[C@@H](CC(C)C)CN1CC2 | 7.97% (inactive)
30 | O=C(CS(=O)Cc1ccco1)NC/C=C\COc1cc(CN2CCCCC2)ccn1 (stereo not given) | -0.262% (inactive)
31 | O=C(O)c1ccc(Cl)cc1Cl | 7.41% [at 81.1 µM] (inactive)
32 | CCCCCCCCC1CCC(=O)O1 (stereo not given) | -0.557% (inactive)
33 | C=C(C)C(=O)OCCN(CC)CC | -11.8% (inactive)
34 | CCc1ccc(C=O)cc1 | 21.2% (inactive)
35 | COP(=O)(OC)OC(c1ccc(Cl)cc1)P(=O)(OC)OC (stereo not given) | -1.31% (inactive)
36 | Oc1cn2c(n1)Nc1ccc(Cl)c(Cl)c1C2 | -0.508% [at 29.1 µM] (inactive)
37 | Nc1ncnc(Nc2ccccc2)n1 | 1.73% (inactive)
38 | Cc1ccccc1OCC(O)CO (stereo not given) | -0.947% (inactive)
39 | O=S(=O)(O)CCN1CCN(CCO)CC1 | 5.1% (inactive)
40 | COc1ccc2nc(SCc3ncc(C)c(OC)c3C)[nH]c2c1 | -14.6% (inactive)

— PubChem BioAssay (Tox21)
